# Screening data as filed in PubChem BioAssay.
# Pf growth 48h: Primary qHTS for delayed death inhibitors of the malarial parasite plastid, 48 hour incubation; 310,000 compounds, 5.9% hits; AID 504832, 2011; Potency, µM (doses to about 28.7 µM), actives largely listed as inhibitors; P. falciparum luciferase growth in erythrocytes, 48 h
#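 Luciferase-expressing parasites in RBCs, 2% Hct / 0.1% parasitemia final; RPMI 1640 + 0.5% Albumax; 37 C, 5% CO2, one generation; luminescence read-out, lower signal = inhibition.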
# Pf growth 96h: Primary qHTS for delayed death inhibitors of the malarial parasite plastid, 96 hour incubation. 320,000 compounds, 6.9% hits. P. falciparum luciferase reporter growth, 96 h. Potency, µM (top dose mostly 28.7 µM), most hits filed as inhibitors. AID 504834, 2011
#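 Luminescence readout: decreased luciferase signal marks inhibited growth of reporter-expressing P. falciparum in infected red cells (2% hematocrit, 0.05% parasitemia final), exposed to compound two generations (96 h, 37 C, 5% CO2).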
# SARS PLP yeast: qHTS of Yeast-based Assay for SARS-CoV PLP; 330,000 compounds, 0.19% hits; Potency, µM (series often up to 32.9 µM), most hits filed as activators; S. cerevisiae expressing SARS-CoV PLpro, growth rescue; calls by dose curve; further: nearly all actives have a fitted effect of over 55% in size
# AMA1-RON2 inh: qHTS for Inhibitors of AMA1-RON; Towards Development of Antimalarial Drug Lead: Primary Screen; Plasmodium falciparum AMA1 (3D7) - RON2 peptide interaction; AlphaScreen AMA1-biotinylated RON2 peptide binding; Potency, µM (titrated, usually from 58.2 µM), hits mostly inhibitors; 360,000 compounds, 0.2% hits; AID 720542, 2013; further: nearly all actives have a fitted effect of over 45% in size
#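 AMA1 (3D7) with his tag at 25 nM final met compounds first, then biotinylated RON2 peptide at 25 nM; detection used donor plus acceptor beads, 10 µg/mL apiece, read by AlphaScreen after 30 min at room temperature.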
# Hits are given with their value; n = inactive; u = inconclusive; x = no result shown; [ ] = dose if it differs, or a comment. A selection: hits, their analogues and other compounds. The true share with any hit is near 9.4%. Unless noted, the call rests on the fitted dose curve; in most records, active means well fitted curve in the direction sought with a large enough effect; inconclusive means small, poorly fitted or top-dose-only effect, or another doubt; inactive means no such curve, though single readings can be large; an effect the other way counts as inactive or inconclusive.
SMILES,Pf growth 48h,Pf growth 96h,SARS PLP yeast,AMA1-RON2 inh
Cc1ccc(CCNC(=O)CCCn2nc(C)c3c(C)n(-c4ccc(C)cc4)nc3c2=O)cc1,n,u,n,n
CCCn1c(C2CCCN2c2nc(-c3cccc(Br)c3)cs2)nc2cc(Cl)c(Cl)cc21 (stereo not drawn),12µM,9.3µM,n,n
O=C(NCCN1CCN(C(=O)Nc2ccccc2)CC1)Nc1ccccc1,x,5.2µM,n,n
COc1nc(OC)nc(N2CCC(NC(=O)C(Cc3ccc(C(C)C)cc3)NC(C)=O)CC2)n1 (stereo not drawn),10µM,n,n,n
Cc1[nH]c(=O)[nH]c(=O)c1/C=N/NC(=O)[C@H](CC(C)C)NC(=O)OC(C)(C)C,n,n,n,n
CCOc1ccc(Nc2nc(N)c([N+](=O)[O-])c(N3CCN(C)CC3)n2)cc1,u,u,n,n
CCOC(=O)C(C)c1nn(C)c(=O)c2ccccc12 (stereo not drawn),n,n,n,n
CCCOc1ccc(Cc2c(Cl)nc(SC)nc2OC)cc1,n,n,n,n
CCCCCCn1c(N2CCN(c3ccccc3)CC2)nc2c1c(=O)[nH]c(=O)n2C,8.28µM,14.7µM,n,n
Cc1ccc(C(=O)NNC(=O)C2CC2)cc1Br,n,n,n,n
CCN(CC)c1nc(=S)nc(NC(C)(C)C)[nH]1,u,n,n,n
COc1ccc(-c2c[n+]3c(n2-c2ccccc2)SCC3)cc1OC,1.3µM,u,n,n
COc1cc(C2=NOC(C(=O)Nc3c(C)n(C)n(-c4ccccc4)c3=O)C2)cc(OC)c1OC (stereo not drawn),n,n,n,n
Cc1ccc(NS(=O)(=O)c2ccc3[nH]c(=O)oc3c2)c(C)c1,n,u,n,n
CCOCCCNCC(=O)Nc1ccc(S(=O)(=O)NC(C)CC)cc1 (stereo not drawn),n,n,n,n
Cc1noc(C)c1COc1ccccc1C(=O)NC(C)c1ccc(Cl)cc1 (stereo not drawn),13.1µM,5.22µM,n,n
CCCCOC(=O)c1[nH]c2c(c1C)C(=O)CC(c1cc(OC)c(OC)c(OC)c1)C2 (stereo not drawn),2.9µM,n,n,n
Cc1cc(C(=O)C(=O)O)c(C)n1-c1ccc(Cl)cc1,n,n,n,n
Cc1cccc(-n2c(SCC(N)=O)nnc2-c2ccccn2)c1C,n,n,n,n
O=C(Nc1ccccc1N1CCCC1)c1ccc(Cl)c(S(=O)(=O)N2CCOCC2)c1,12µM,8.3µM,n,n
COc1cccc(C(=O)NCC(c2ccc3c(c2)OCO3)N2CCN(c3ccc(F)cc3)CC2)c1 (stereo not drawn),u,u,n,u
CCC(C)(C)NC(=O)CN(C(=O)CCC(=O)Nc1nccs1)c1ccc(C)cc1,n,u,n,n
COc1ccccc1-c1nnc2sc(COc3ccc(Cl)cc3)nn12,u,u,n,n
CCOC(=O)N1CCC(NS(=O)(=O)c2cc(Br)cc3c2N(C(=O)CC)CC3)CC1,8.3µM,n,n,n
COc1ccccc1/C=C/C1(C(=O)NC2CCCC2)CC(=O)N1c1ccc(F)cc1 (stereo not drawn),10µM,n,n,n
SMILES,Pf growth 48h,Pf growth 96h,SARS PLP yeast,AMA1-RON2 inh
O=C(COC(=O)CCC(=O)c1ccc(Cl)cc1)NCc1ccc(F)cc1,x,x,n,n
CCOC(=O)c1cc(C)n(Cc2ccccc2)c1C,3.3µM,6.6µM,n,n
Cc1ccc(C(CC(=O)NCc2ccco2)c2ccccc2)c(O)c1 (stereo not drawn),x,n,n,n
CCOC(=O)c1cnn(-c2c(Cc3ccccc3)c(C)nc3c(-c4ccccc4)c(C)nn23)c1N,12µM,x,n,n
CN(C(=O)COC(=O)CCc1c[nH]c2ccccc12)C(c1ccccc1)c1ccccc1,11.7µM,10.4µM,n,n
Cc1ccc(C(=O)Nc2ccccc2N2CCOCC2)cc1S(=O)(=O)N1CCOCC1,13µM,u,n,n
CCOC(=O)c1c[nH]c2ccc3ccccc3c2c1=O,u,4.7µM,u,n
Cc1cccc([C@@H]2[C@@H]3C(=O)N(Cc4ccccc4)C(=O)[C@@H]3[C@]3(Cc4ccccc4)C(=O)N(c4cccc(Cl)c4)C(=O)N23)c1,4.7µM,12µM,n,n
COc1ccc(NC(=O)c2cccc(S(=O)(=O)N3CCCCC3)c2)c(OC)c1,n,2.9µM,n,n
CCOc1cc(C2NC(=O)N(C)C(C)=C2C(=O)OC)cc(Br)c1O (stereo not drawn),13µM,n,n,n
FC(F)Sc1ccc(Nc2ncnc3nc[nH]c23)cc1,n,n,n,n
CC1=[N+](C)c2ccc3ccccc3c2C1(C)C,u,12µM,n,n
COC(=O)C1=C(C)NC(C)=C(C(=O)OCCN2CCN(C(c3ccccc3)c3ccccc3)CC2)C1c1cccc([N+](=O)[O-])c1 (stereo not drawn),1.7µM,2.4µM,x,x
Cc1cccc(NC(=O)CNC(=O)CCc2nc3sc4c(c3c(=O)[nH]2)CCCC4)c1C,u,n,n,n
FC(F)(F)c1ccc(CN2C[C@@H]3C(c4ccc(Cl)nc4)C4(c5cccnc5)CC3(C4)[C@H]2c2ccccc2)cc1 (stereo partly drawn),3.29µM,2.33µM,n,n
CCCc1nc2c(C)cc(C)cc2c(N)c1CC,9.3µM,10µM,n,n
CC1=C(C)/C(=N\OS(=O)(=O)c2ccccc2)C=CC1=O,x,13µM,n,u
COc1ccc(-n2nc(C(=O)N3CCN(c4ccc(F)cc4)CC3)c3ccccc3c2=O)c(OC)c1,u,u,n,n
Oc1ccc(CNc2ccccc2)c2cccnc12,u,n,10µM,n
Cc1cc(NS(=O)(=O)c2ccc(NC(=O)CN3C(=O)c4ccccc4C3=O)cc2)nc(C)n1,n,n,n,n
C#CCOCCOCCOCCNc1nc(N2CCN(C(=O)CCCCCCCCCCNC(=O)[C@H]([C@@H](C)CC)n3cc(CCCCN=C(N)N)nn3)CC2)nc(N2CCN(C(=O)CCCCCCCCCCNC(=O)[C@H](CCCN=C(N)N)n3cc(C[C@@H](C)CC)nn3)CC2)n1,4.7µM,5.2µM,n,x
COc1ccc(N=CC2=C(O)CC(C)(C)CC2=O)cc1,x,n,12.6µM,n
CCOc1ccccc1NC(=O)C1CCCN(C(=O)NCc2ccccc2)C1 (stereo not drawn),n,x,n,n
CSc1ccccc1NC(=O)CN(C)Cc1ccc(Br)cc1,n,n,n,n
CC1CCN(Cc2c(O)ccc3c2O/C(=C\c2ccco2)C3=O)CC1,15µM,10µM,n,u
SMILES,Pf growth 48h,Pf growth 96h,SARS PLP yeast,AMA1-RON2 inh
Cc1ccc2nsnc2c1NS(=O)(=O)c1c(C)ccc2nsnc12,n,n,n,n
CCOC(=O)c1c(C=O)c(C)n(Cc2ccccc2Cl)c1C,3.3µM,x,n,n
CCCCCN1C=CC(=C2C(=O)c3ccccc3C2=O)C=C1,n,n,n,n
CCN1CCN(Cc2c(O)ccc3c2O/C(=C\C=C\c2ccccc2OC)C3=O)CC1,2.9µM,4.1µM,n,n[11.6 µM]
COc1ccc(C(=O)Nc2cc(S(=O)(=O)N3CCCCC3)ccc2OC)cc1,n,n,n,n
C[C@@H]1CN([C@H](C)CO)C(=O)CCCn2cc(nn2)CO[C@H]1CN(C)S(=O)(=O)c1ccc2c(c1)OCCCO2,x,x,x,n
CCCS(=O)(=O)n1nc(-c2ccccc2)cc1N,x,9.28µM,n,n
CCN(CC)CCOC(=O)c1ccc(N/C=C(/C#N)c2nc(-c3cccc(OC)c3)cs2)cc1,u,0.47µM,n,n
O=C(Nc1cc(Cl)cc(Cl)c1)N1CCCN(Cc2ccccc2)CC1,u,u,n,n
